# The whole screen tested about 300,000 compounds, of which about 3,700 (1.2%) were called active. Where a call stands in place of a potency, no number is given. Roughly 20% stayed inconclusive and do not appear here. This is one part of a sample in which actives are shown more often than they occur. Calls come from the whole dose curve; tested in HEK293 cells.
# Assay: qHTS for Inhibitors of binding or entry into cells for Lassa Virus; note: nearly all actives have a fitted effect of over 50% in size
# Details: Lassa virus pseudotype entry inhibition, cell reporter; series mostly up to 37.9 µM
# Potency is the fitted concentration of half-maximal effect.
row,SMILES,Potency
1,O=C(CCC(=O)c1cccs1)NCc1ccccc1,inactive
2,COc1ccc(C2=Nc3cc(C)ccc3OC2)cc1,10 µM (active)
3,CCOc1ccc(NS(=O)(=O)c2ccc(C(=O)NC3CCN(Cc4ccccc4)CC3)cc2)cc1,inactive
4,COc1ccccc1NS(=O)(=O)c1ccc(C(=O)N2CCN(c3ccccc3O)CC2)cc1,inactive
5,Cc1cccc(N=C2NN=C(c3c[nH]c4ccccc34)CS2)c1,14.6 µM (active)
6,COc1ccc2c(c1)c(=Cc1ccc(N(C)C)cc1)c1cc(-c3ccccc3)[n+](C)n12,8.91 µM (active)
7,Cc1c(NC(=O)C(C)OC(=O)c2c3c(nc4ccccc24)CCC(C)C3)c(=O)n(-c2ccccc2)n1C (centres undefined),inactive
8,O=C(CCC1CCCCC1)Nc1cc(C(F)(F)F)ccc1N1CCOCC1,inactive
9,Fc1ccc(-c2nc(Nc3cccc(Cl)c3)nc3c2COc2ccccc2-3)cc1,inactive
10,COc1ccc(OCCNC(=O)c2cc(C3CC3)nc3c2cnn3C(C)C)cc1,inactive
11,NC(=O)C1(Nc2ccc(-c3ccccc3)cc2)CCCC1,inactive
12,CCCCOc1ccc(-c2nnc(-c3ccco3)o2)cc1,inactive
13,CCN(CC)S(=O)(=O)c1ccc(N(C)CCc2ccc(OC)c(OC)c2)nc1,inactive
14,CC(C)CC(=O)c1c[nH]c(C(=O)NCc2ccccc2)c1,7.94 µM (active)
15,CCOC(=O)c1ccc(NC(=O)c2ccc(NC(=O)C3CCCO3)cc2)cc1 (centres undefined),inactive
16,O=C(Nc1ccc(-c2nc3cc(NC(=O)c4ccccc4Cl)ccc3o2)cc1)c1ccccc1Cl,inactive
17,CCOc1ccc(-n2c(O)c(/C=N/Nc3nnc(C)c(=O)[nH]3)c3ccccc3c2=O)cc1,inactive
18,Cc1cccc(C(=O)Nc2nnc(Cc3c[nH]c4ccccc34)s2)c1,inactive
19,CCc1cccc(CC)c1NC(=S)NCc1ccc2[nH]c(C)cc2c1,18.4 µM (active)
20,COc1cccc(NC(=O)CC2C(=O)NCCN2C(=S)Nc2ccc(F)cc2)c1 (centres undefined),inactive
21,Cc1ccc(S(=O)(=O)c2nc(-c3cccs3)oc2NCc2cccnc2)cc1,inactive
22,OC1CCCN(c2ncnc3c2nnn3Cc2c(F)cccc2Cl)C1 (centres undefined),6.31 µM (active)
23,CCOc1cc(C(=O)NCCc2csc3nc(-c4ccc(C)cc4)nn23)cc(OCC)c1OCC,inactive

row,SMILES,Potency
1,Nc1ccc(Oc2ccc(Cl)cc2)cc1,inactive
2,CCCOc1ccc(C(=O)CCC(=O)OC(C)C(=O)Nc2ccc(NC(C)=O)cc2)cc1 (centres undefined),inactive
3,OC(COc1ccccc1)Cn1cc(Br)cn1 (centres undefined),inactive
4,CCN1CCC2(CC1)N=C(c1ccc(F)cc1)C(=S)N2C(=O)c1ccc(C)cc1,8.91 µM (active)
5,CCc1ccc(/C=N/NC(=O)c2ccc(OC3CCCC3)cc2)s1,2 µM (active)
6,Cc1sc2ncnc(N3CCC(C(=O)NNC(=O)c4ccc(F)cc4)CC3)c2c1C,inactive
7,CN1CCN(c2ccc(S(=O)(=O)Nc3ccccc3)cc2[N+](=O)[O-])CC1,inactive
8,CCOC(=O)CN(Cc1ccc(OC)c(OC)c1)S(=O)(=O)c1ccc(OC)cc1,inactive
9,Cc1cc(Cl)nc(NC(=O)Nc2cccc(Cl)c2)n1,inactive
10,CC/C(=C\c1ccc(Cl)cc1)c1ccncc1,inactive
11,COc1cc(C(=O)Nn2c(CC(C)C)nc3ccccc3c2=O)cc(OC)c1OC,inactive
12,COc1cc2cc(C(=O)N/N=C/c3cccc(OC)c3OC)[nH]c2cc1OC,inactive
13,COc1ccc(N2CCN(S(=O)(=O)c3cc4c5c(c3)C(C)C(=O)N5CCC4)CC2)cc1 (centres undefined),inactive
14,Cc1ccc(S(=O)(=O)Nc2ccc(F)c(S(=O)(=O)N3CCOCC3)c2)cc1,inactive
15,COc1ccc(OCCCC(=O)NCCc2ccccc2)cc1,inactive
16,CCCCOc1ccc(C(=O)NN2CCN(C)CC2)cc1,inactive
17,Cc1cc(C)c(S(=O)(=O)NCC(c2ccc3c(c2)OCO3)N2CCOCC2)c(C)c1 (centres undefined),inactive
18,Cn1cc(S(=O)(=O)N2CCCCCC2)cc1C(=O)N1CCN(c2ccc(F)cc2)CC1,inactive
19,COc1ccc2nc(/N=C(\N)NC(=O)Nc3ccccc3)nc(C)c2c1,inactive
20,O=C(CN1CCN(C/C=C/c2ccccc2)CC1)Nc1ccc(F)cc1F,inactive
21,CN(O)C(=S)c1ccccc1,6.31 µM (active)
22,O=C(NCCc1ccc(Cl)cc1)c1ccc2c(c1)N(Cc1ccc(F)cc1)C(=O)CS2,inactive
23,CN1CCCC(OC(=O)COc2ccc(Br)cc2)C1 (centres undefined),inactive

row,SMILES,Potency
1,Cc1cc([N+](=O)[O-])ccc1NS(=O)(=O)c1ccccc1,inactive
2,COc1ccc(CCNC(=O)C(Sc2ccccn2)c2ccccc2)cc1OC (centres undefined),inactive
3,Cc1cc(S(=O)(=O)N2CCOCC2)ccc1OCC(=O)N1CCOCC1,inactive
4,O=C(CCNC(=O)c1ccc(Br)cc1)Nc1cccc(S(=O)(=O)N2CCCCC2)c1,inactive
5,O=C(O)c1cnn2c(C(F)(F)F)cc(-c3ccccc3)nc12,inactive
6,Oc1cc2c(cc1O)CN(C(=S)NCCc1ccc(Cl)cc1)CCC2,11.6 µM (active)
7,CN(C)c1nc(NN)nc(Nc2ccc(F)cc2)n1,inactive
8,Cc1cc(C)nc(N/N=C/c2c(CO)cnc(C)c2O)n1,inactive
9,O=C(CCl)Nc1cccc(CP(=O)(c2ccccc2)c2ccccc2)c1,7.94 µM (active)
10,Cc1cc(C(=O)N/N=C/c2ccccn2)c2ccccc2n1,inactive
11,CCOC(=O)N1CCN(C(=O)COc2ccc(Br)cc2)CC1,inactive
12,CC(=O)Nc1ccc(S(=O)(=O)NCC(=O)OCC(=O)c2ccc[nH]2)cc1,inactive
13,CCNC(=S)N1CCN(S(=O)(=O)c2ccc(Cl)s2)CC1,inactive
14,COc1cc(Cl)c(C)cc1NC(=O)CN1CCCCCC1,inactive
15,CCOc1ccc(-c2nnc(-c3ccco3)o2)cc1,5.8 µM (active)
16,O=C(NC(=S)Nc1ccc(Br)cc1F)C1CCCCC1,inactive
17,COc1cccc(C(=O)Nc2ccc(NC(=O)c3ccco3)cn2)c1,inactive
18,O=C(CNC(=O)c1ccccc1Br)NCCSc1ccc(Br)cc1,inactive
19,O=C(CCCn1c(=O)c2cccn2c2cccnc21)NCc1ccc(F)cc1,inactive
20,O=C(Cc1ccc(S(=O)(=O)N2CCOCC2)s1)Nc1ccc(Br)c(C(F)(F)F)c1,inactive
21,Cc1cc(Br)ccc1NC(=O)c1cnc(N2CCN(c3ccccn3)CC2)c2ccccc12,16.4 µM (active)
22,C/C(=C\C(=O)c1ccc(Br)cc1)N1CCCCC1,inactive
23,COc1cc(NC(=O)CSc2ccc(-c3cccnc3)nn2)cc(OC)c1,inactive
